# An excerpt weighted towards active compounds, which were near 7.5% of everything screened.
# Vaccinia mCherry – inhibitors of vaccinia virus infection (mCherry reporter signal); 310,000 compounds, 0.63% hits; Vaccinia virus mCherry reporter infection, fluorescence; Potency, µM (titrated, usually from 36.5 µM), for inactives: at the highest dose activity change, negative = inhibition, actives largely listed as inhibitors; calls by dose curve; tested in A549 cells; note: potency is the fitted concentration of half-maximal effect; nearly all actives have a fitted effect of over 35% in size
# FMDV inh – blocks foot and mouth disease virus; FMDV antiviral cell-based qHTS; Potency, µM (titrated, usually from 57.9 µM), inactives show at the highest dose activity change, negative = inhibition, actives largely listed as inhibitors; 410,000 compounds, 1.2% hits; calls by dose curve; tested in HEK293T cells; note: read-out not given here; potency is the fitted concentration of half-maximal effect; nearly all actives have a fitted effect of over 45% in size
# FBPA Giardia inh – inhibitors of Giardia lamblia fructose-1,6-bisphosphate aldolase | Potency, µM (titrated, usually from 59.6 µM), for the others: at the highest dose activity, negative = inhibition, most hits filed as inhibitors | 290,000 compounds, 0.71% hits | A8B2U2 | purified Giardia FBPA | AID 2451; note: potency is the fitted concentration of half-maximal effect; nearly all actives have a fitted effect of over 55% in size
# Target sequence (A8B2U2 whole entry, looked up): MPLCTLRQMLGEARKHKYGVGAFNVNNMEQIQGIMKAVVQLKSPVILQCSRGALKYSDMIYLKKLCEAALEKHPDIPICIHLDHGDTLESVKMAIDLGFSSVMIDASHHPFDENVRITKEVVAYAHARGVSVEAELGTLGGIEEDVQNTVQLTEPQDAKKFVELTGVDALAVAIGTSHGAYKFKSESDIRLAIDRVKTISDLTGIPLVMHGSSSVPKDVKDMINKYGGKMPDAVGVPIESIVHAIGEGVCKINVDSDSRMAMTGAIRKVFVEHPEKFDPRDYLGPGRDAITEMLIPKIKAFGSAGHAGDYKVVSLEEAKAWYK
#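 40 nM FBPA preincubated 10 min at RT with compound (up to 57.5 uM final), then substrate plus GAPDH/TPI/NAD/arsenate coupling and diaphorase/resazurin added. Fluorescence read after 20 min at RT, 525/598 nm.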
# Vaccinia Venus – inhibitors of vaccinia virus (Venus reporter) | Vaccinia virus Venus reporter expression, fluorescence | 330,000 compounds, 0.46% hits | Potency, µM (top dose mostly 36.5 µM), for inactives: at the top dose activity change, negative = inhibition, actives largely listed as inhibitors; calls by dose curve; tested in A549 cells; note: potency is the fitted concentration of half-maximal effect; nearly all actives have a fitted effect of over 30% in size
# HCMV antiviral – blocks human cytomegalovirus replication. activity change, negative = inhibition, % at 57.5 µM. HFF cells, HCMV-luciferase reporter, 72 h; stronger effect = lower value. 410,000 compounds, 4.5% hits; in the data active = activity change below about -60%; inconclusive = no clear call, values can overlap the other calls; inactive = above about -39%
#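 Screen run at 2 compound doses on HFFs infected with reporter HCMV, MOI 1 PFU/cell. Luciferase activity from cell lysates at 72 h post infection gave inhibition relative to buffer-only and Salinomycin wells.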
# HCV inh – blocks hepatitis C virus; Huh7.5.1 HCVcc-Cre infection, luciferase reporter, 44 h; Potency, µM (top dose mostly 41.8 µM), inactives show top-dose activity change, negative = inhibition, most hits filed as inhibitors; 340,000 compounds, 3.4% hits; AID 651820; note: potency is the fitted concentration of half-maximal effect
#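 Compounds are dispensed onto cells plated 4 h earlier at 1,000 per well, with HCVcc-Cre virus (about 0.5 moi) added next. Following 44 h of culture, luminescent signal is measured for 15 sec after 15 min with substrate at room temperature.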
# An asterisk follows results filed as active; i = inactive; ? = inconclusive; . = no result given; ! = a repeat was not active. Unless noted, calls come from the whole dose curve; as a rule, active = well fitted curve in the direction sought with a large enough effect; inconclusive = small, poorly fitted or top-dose-only effect, or another doubt; inactive = no such curve, though single readings can be large; an effect the other way counts as inactive or inconclusive. % is set by controls: 0 for no effect and ±100 for the full control effect.
SMILES,Vaccinia mCherry,FMDV inh,FBPA Giardia inh,Vaccinia Venus,HCMV antiviral,HCV inh
O=C(COc1ccc2oc3c(c2c1)CCCC3)Nc1ccc(Cl)cc1,-11%,0%,.,-14%,-31,.
COc1ccc(C(=O)C[n+]2ccc3c(c2)nc(-c2ccc(OC)cc2OC)n3C)cc1,-1%,-22%,2%,-18%,-99*,15%
CN(C)CCCNC(=S)Nc1ccc(Br)cc1,.,-5%,4%,.,?,12%
O=C(Nc1cccc(-c2nc3ccccc3o2)c1)c1ccc(N2C(=O)C3C4C=CC(C4)C3C2=O)cc1 (stereo not given),.,32µM*,12%,?,-26,?
CN(Cc1ccccc1)C(=O)C1CCN(S(=O)(=O)c2ccc3nc4c(c(C(=O)O)c3c2)CCCC4)CC1,-3%,-9%,-6%,8%,8,10%
COCCn1c(=O)c(-c2cccs2)nc2cnc(N3CCNCC3)nc21,.,2%,-3%,.,.,.
Cc1cccc(NC(=O)c2sc3cccc(Cl)c3c2Cl)c1,-11%,35%,.,-6%,50,.
COc1ccc(C2=Nn3c(nnc3-c3ccccc3Cl)SC2)cc1OCC1CC1,.,-15%,.,.,-66*,.
COc1ccc2c(c1)sc(=NC(=O)CS(=O)(=O)c1ccc(F)cc1)n2C,i,-18%,.,-17%,-73*,?
C#CCCC/C(=C\C(=O)N(C)[C@H](C(=O)N(C)[C@H](C(=O)N(C)[C@H](C(=O)N(C)[C@H](C(N)=O)C(C)C)C(C)C)C(C)C)C(C)C)OC,?,-17%,.,-16%,3,-23%
C[C@@H]1[C@@H](c2ccccc2)Nc2ccc(Br)cc2[C@H]1NC(=O)OCc1ccccc1,.,.,.,.,-34,.
O=C(N/N=C/c1ccc[nH]1)c1ccc(COc2cccc3cccnc23)cc1,1.6µM*,8.9µM*,-7%,?,-97*,0.79µM*
CCCCn1c(=N)n(CC(=O)c2ccc([N+](=O)[O-])cc2)c2ccccc21,.,.,?,.,-104*,.
O=C(O)/C=C/c1ccc(S(=O)(=O)Nc2ccc(OCc3ccccc3)cc2)cc1,.,3%,?,.,-27,16%
Cc1cc(C)cc(NS(=O)(=O)c2ccc3[nH]cc(C(=O)NCc4ccco4)c(=O)c3c2)c1,10µM*,1%,-9%,11µM*,-73*!,-22%
COc1ccc(N2CCN(C(=O)C(=O)c3cc(OC)c(OC)c(OC)c3)CC2)cc1,i,-4%,.,-15%,-7,.
N#Cc1ccccc1NC(=O)C1SC(=Nc2ccccc2)C(C(=O)Nc2ccc(Cl)cc2)=C1N (stereo not given),-15%,0%,-7%,-6%,25,10µM*
O=C(c1ccc(Cl)c(Cl)c1)c1cc(-c2ccccn2)c(N2CCOCC2)s1,-21%,-23%,-5%,-14%,-75*,1%
O=C(c1ccco1)N1CCN(CC(O)COc2ccc3oc4ccccc4c3c2)CC1 (stereo not given),-14%,.,-13%,-24%,?,13µM*
Cc1ccc(C(=O)NCCSC2CCCCC2)cc1S(=O)(=O)Nc1ccccc1,?,.,2%,-20%,-75*,?
O=C(Nc1cccc(S(=O)(=O)Nc2ccccc2Cl)c1)c1ccc(Cl)nc1,?,28µM*,4%,-25%,-86*,?
CCc1ccc(N(CC(=O)Nc2ccc(NC(C)=O)cc2)S(=O)(=O)c2ccccc2)cc1,-26%,-1%,-10%,-27%,-61*,-21%
O=C(O)c1cc(O)ccc1NC(=O)C(c1ccccc1)c1ccccc1,.,-6%,19%,.,6,13%
OCC(O)C(O)[C@H](O[C@H]1OC(CO)C(O)C(O)C1O)[C@H](O)CO (stereo not given in full),17%,-14%,4%,4%,.,.
C=CC(C1=CC(=O)C(OC)=C(OC)C1=O)c1ccccc1 (stereo not given),?,25µM*,18µM*,?,.,.
SMILES,Vaccinia mCherry,FMDV inh,FBPA Giardia inh,Vaccinia Venus,HCMV antiviral,HCV inh
Cc1ccccc1OCC(=O)Nc1ccc2c(c1)Cc1ccccc1-2,.,21%,4%,.,39,16%
CC1Sc2ccc(S(=O)(=O)N(C)Cc3ccccc3)cc2NC1=O (stereo not given),-12%,28µM*,.,-8%,?,?
CCC[C@H]1[C@@H](NS(=O)(=O)c2ccc(NC(C)=O)cc2)CC[C@@]23CCCN2C(=O)CCC[C@@H]13,.,.,.,.,-8,.
O=C(c1cnccn1)N1CCC2(CC1)CCN(c1ccncc1)CC2,.,-12%,-1%,.,.,.
CCN(CC(=O)Nc1ccc2c(c1)OC(F)(F)O2)Cc1nc2ccccc2c(=O)[nH]1,.,-30%,-23%,-14%,?,-19%
Cc1ccc2c(c1)-c1onc(C(=O)N3CCN(c4cc(Cl)ccc4C)CC3)c1CO2,0%,-21%,.,2%,-6,.
Nc1ccc(-c2cc3ccccc3[nH]2)cc1,-19%,.,.,-9%,.,.
OC(c1cccnc1)c1ccc2c(c1)CN(Cc1ccc(-c3ccccc3Cl)o1)CCO2 (stereo not given),0%,2%,.,-7%,.,.
O=C(/C=C\c1ccco1)Oc1cccc2cccnc12,?,9%,?,?,12,?
COc1cccc(NC(=O)CCC(=O)N2CC(C)Oc3ccc(C)cc32)c1 (stereo not given),0%,0%,5%,-7%,?,?
Cc1nc2ccccc2c(=O)n1N(c1ccccc1)c1ccccc1,.,-18%,0%,.,-68*,?
CC1=[N+](C)c2ccc3ccccc3c2C1(C)C,.,?,?,.,-84*,?
COc1ccccc1-n1cnc2c(c1=O)c1nc3ccccc3nc1n2-c1ccc(C)cc1,.,-15%,-8%,.,-87*,?
COC(=O)c1ccc(/C=N\NC(=O)CC(=O)NCCc2ccccc2)cc1,.,-13%,5%,.,-28,-6%
COc1ccccc1/C=N/NC(=O)CC(=O)NCc1ccccc1,-14%,1%,18µM*,-10%,-25,-14%
CCOC(=O)c1ccccc1NC(=O)Cc1ccc(OC)c(S(=O)(=O)N2CCOCC2)c1,i,-9%,.,0%,-19,?
CN(C)c1ncc2nc(-c3cc(F)cc(F)c3)c(=O)n(C3CC3)c2n1,.,-9%,-1%,.,.,.
Cc1ccc(NC(=O)CNc2cccc(S(=O)(=O)N3CCOCC3)c2)cc1F,-26%,?,.,-19%,-35,?
CC(C)(C)c1ccccc1NC(=O)c1cc(-c2ccncc2)nc2ccccc12,-4%,1%,.,0%,15,11µM*
CCC(C(=O)OCC(=O)C1(O)CCC2C3CCC4=CC(=O)CCC4(C)C3C(O)CC21C)C(C)C (stereo not given),-23%,20µM*,.,?,32,?

# High-throughput results deposited in PubChem by National Center for Advancing Translational Sciences (NCATS).
